# Data as given in the supplement of paper PMC8728848.
# Shown is part of a subset that was picked to be rich in the strongest signals.
# What was measured:
# Test in all cases: glycan array binding signal (z-score within array); higher = stronger binding
# Conditions in all cases: glycan notation: IUPAC condensed, linker removed
# [1] = target: Fuc(a1-2)[Gal(a1-3)]Gal(b1-3)GlcNAc
# Outline: (§1)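 The binding signal is a Z-score computed within each array. Data were drawn from 3228 arrays in the Consortium for Functional Glycomics database, restricted to those with a known protein sequence. Scores were averaged over arrays of the same protein sequence at different concentrations or buffers, and over linkers, and negative values can be taken as non-binding.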
# [2] = target: Fuc(a1-2)[Gal(a1-3)]Gal(b1-3)GlcNAc(b1-2)Man(a1-3)[Fuc(a1-2)[Gal(a1-3)]Gal(b1-3)GlcNAc(b1-2)Man(a1-6)]Man(b1-4)GlcNAc(b1-4)GlcNAc
# Outline: as §1
# [3] = target: Fuc(a1-2)[Gal(a1-3)]Gal(b1-3)GlcNAc(b1-3)GalNAc
# Outline: as §1
# [4] = target: Fuc(a1-2)[Gal(a1-3)]Gal(b1-3)GlcNAc(b1-6)GalNAc
# Outline: as §1
# [5] = target: Fuc(a1-2)[Gal(a1-3)]Gal(b1-4)Glc
# Outline: as §1
# [6] = target: Fuc(a1-2)[Gal(a1-3)]Gal(b1-4)GlcNAc
# Outline: as §1
# [7] = target: Fuc(a1-2)[Gal(a1-3)]Gal(b1-4)GlcNAc(b1-2)Man
# Outline: as §1
# [8] = target: Fuc(a1-2)[Gal(a1-3)]Gal(b1-4)GlcNAc(b1-2)Man(a1-3)[Fuc(a1-2)[Gal(a1-3)]Gal(b1-4)GlcNAc(b1-2)Man(a1-6)]Man(b1-4)GlcNAc(b1-4)GlcNAc
# Outline: as §1
# [9] = target: Fuc(a1-2)[Gal(a1-3)]Gal(b1-4)GlcNAc(b1-2)Man(a1-3)[Fuc(a1-2)[Gal(a1-3)]Gal(b1-4)GlcNAc(b1-2)Man(a1-6)]Man(b1-4)GlcNAc(b1-4)[Fuc(a1-6)]GlcNAc
# Outline: as §1
# [10] = target: Fuc(a1-2)[Gal(a1-3)]Gal(b1-4)GlcNAc(b1-3)GalNAc
# Outline: as §1
# [11] = target: Fuc(a1-2)[Gal(a1-3)]Gal(b1-4)GlcNAc(b1-3)[Fuc(a1-2)[Gal(a1-3)]Gal(b1-4)GlcNAc(b1-6)]GalNAc
# Outline: as §1
# [12] = target: Fuc(a1-2)[Gal(a1-3)]Gal(b1-4)[Fuc(a1-3)]GlcNAc(b1-3)GalNAc
# Outline: as §1
# [13] = target: Fuc(a1-2)[GalNAc(a1-3)]Gal(b1-4)GlcNAc(b1-6)GalNAc
# Outline: as §1
# [14] = target: Fuc(a1-3)[Gal(b1-4)]GlcNAc(b1-6)[Gal(b1-3)GlcNAc(b1-3)]Gal(b1-4)Glc
# Outline: as §1
# [15] = target: Gal(b1-3)GlcNAc(b1-2)Man(a1-3)[Gal(b1-3)GlcNAc(b1-2)Man(a1-6)]Man(b1-4)GlcNAc(b1-4)[Fuc(a1-6)]GlcNAc
# Outline: as §1
# [16] = target: Gal(b1-3)GlcNAc(b1-3)Gal(b1-4)GlcNAc(b1-3)Gal(b1-4)GlcNAc(b1-2)[Gal(b1-3)GlcNAc(b1-3)Gal(b1-4)GlcNAc(b1-3)Gal(b1-4)GlcNAc(b1-6)]Man(a1-6)[Gal(b1-3)GlcNAc(b1-3)Gal(b1-4)GlcNAc(b1-3)Gal(b1-4)GlcNAc(b1-2)Man(a1-3)]Man(b1-4)GlcNAc(b1-4)[Fuc(a1-6)]GlcNAc
# Outline: as §1
# [17] = target: Gal(b1-3)[Fuc(a1-4)]GlcNAc
# Outline: as §1
# [18] = target: Gal(b1-4)Glc
# Outline: as §1
# [19] = target: Gal(b1-4)Glc6S
# Outline: as §1
# [20] = target: Gal(b1-4)GlcNAc(a1-6)Gal(b1-4)GlcNAc
# Outline: as §1
# [21] = target: Gal(b1-4)GlcNAc(b1-2)Man(a1-6)[GlcNAc(b1-2)Man(a1-3)]Man(b1-4)GlcNAc(b1-4)GlcNAc
# Outline: as §1
# [22] = target: Gal(b1-4)GlcNAc(b1-3)Gal(b1-4)GlcNAc(b1-2)[Gal(b1-4)GlcNAc(b1-3)Gal(b1-4)GlcNAc(b1-6)]Man(a1-6)[Gal(b1-4)GlcNAc(b1-3)Gal(b1-4)GlcNAc(b1-2)Man(a1-3)]Man(b1-4)GlcNAc(b1-4)GlcNAc
# Outline: as §1
# [23] = target: Gal3S6S(b1-4)GlcNAc
# Outline: as §1
# [24] = target: Gal3S6S(b1-4)GlcNAc6S
# Outline: as §1
# [25] = target: Gal6S(b1-4)GlcNAc
# Outline: as §1
# [26] = target: GalNAc(b1-3)Gal(a1-4)Gal(b1-4)GlcNAc(b1-3)Gal(b1-4)Glc
# Outline: as §1
# [27] = target: GalNAc(b1-3)GlcNAc
# Outline: as §1
# [28] = target: GalNAc(b1-4)GlcNAc(b1-2)Man
# Outline: as §1
# [29] = target: GalNAc3S(b1-4)GlcNAc
# Outline: as §1
# [30] = target: GlcNAc(a1-4)Gal(b1-4)GalNAc
# Outline: as §1
# [31] = target: Fuc(a1-2)[Gal(a1-3)]Gal
# Outline: as §1
# [32] = target: Fuc(a1-2)[Gal(a1-4)]Gal(b1-4)GlcNAc
# Outline: as §1
# [33] = target: Fuc(a1-2)[GalNAc(a1-3)]Gal(b1-4)[Fuc(a1-3)]GlcNAc
# Outline: as §1
# [34] = target: Fuc(a1-3)[Gal(b1-4)]GlcNAc(b1-4)Gal(b1-4)[Fuc(a1-3)]GlcNAc
# Outline: as §1
# [35] = target: Fuc(a1-3)[GalNAc(b1-4)]GlcNAc
# Outline: as §1
# [36] = target: Gal(a1-3)Gal
# Outline: as §1
# [37] = target: Gal(a1-3)Gal(b1-4)GlcNAc
# Outline: as §1
# [38] = target: Gal(a1-3)[Gal(a1-4)]Gal(b1-4)GlcNAc
# Outline: as §1
# [39] = target: Gal(b1-3)Gal
# Outline: as §1
# [40] = target: Gal(b1-3)GalNAc(b1-4)[Neu5Ac(a2-3)]Gal(b1-4)Glc
# Outline: as §1
# [41] = target: Gal(b1-3)GlcNAc(b1-3)Gal(b1-4)Glc
# Outline: as §1
# [42] = target: Gal(b1-3)[Neu5Ac(b2-6)]GalNAc
# Outline: as §1
# [43] = target: Gal(b1-4)GlcNAc(b1-3)Gal(b1-4)GlcNAc(b1-3)Gal(b1-4)GlcNAc
# Outline: as §1
# [44] = target: Gal(b1-4)GlcNAc(b1-6)[Gal(b1-3)]GalNAc
# Outline: as §1
# [45] = target: GalNAc(a1-3)Gal
# Outline: as §1
# [46] = target: GlcNAc(b1-3)Gal(b1-4)GlcNAc
# Outline: as §1
# [47] = target: Man(a1-3)[Man(a1-6)]Man
# Outline: as §1
# [48] = target: Neu5Ac(a2-3)Gal(b1-3)[Fuc(a1-4)]GlcNAc(b1-3)Gal(b1-4)[Fuc(a1-3)]GlcNAc
# Outline: as §1
# [49] = target: Neu5Ac(a2-3)[GalNAc(b1-4)]Gal(b1-4)Glc
# Outline: as §1
# [50] = target: Neu5Ac(a2-3)[GalNAc(b1-4)]Gal(b1-4)GlcNAc
# Outline: as §1
# [51] = target: Neu5Ac(a2-6)Gal(b1-4)Glc
# Outline: as §1
binder,measurement,setting,value
"DrGRIFIN (Danio rerio), Q6DGJ1 (protein) MTLRFEASCPDGLCPGWSVILKGETPPEASKFEINFLCDRDDRVAFHFNPRFTESDIICNSYMANRWGQEERCNHFPLGVEEPFQIEIYSDNDHFHVYIDKAKVMQYKHRVEDLKTITKLQVVNDVKISSLEITKKLFY",glycan array binding signal (z-score),[1],5.95
same,glycan array binding signal (z-score),[2],10.6
same,glycan array binding signal (z-score),[3],5.36
same,glycan array binding signal (z-score),[4],6.96
same,glycan array binding signal (z-score),[5],6.1
same,glycan array binding signal (z-score),[6],6.44
same,glycan array binding signal (z-score),[7],9.46
same,glycan array binding signal (z-score),[8],4.9
same,glycan array binding signal (z-score),[9],5.59
same,glycan array binding signal (z-score),[10],4.81
same,glycan array binding signal (z-score),[11],6.36
same,glycan array binding signal (z-score),[12],-0.062
same,glycan array binding signal (z-score),[13],-0.23
same,glycan array binding signal (z-score),[14],-0.109
same,glycan array binding signal (z-score),[15],-0.135
same,glycan array binding signal (z-score),[16],-0.107
same,glycan array binding signal (z-score),[17],-0.187
same,glycan array binding signal (z-score),[18],-0.191
same,glycan array binding signal (z-score),[19],-0.201
same,glycan array binding signal (z-score),[20],-0.172
same,glycan array binding signal (z-score),[21],-0.071
same,glycan array binding signal (z-score),[22],-0.039
same,glycan array binding signal (z-score),[23],-0.193
same,glycan array binding signal (z-score),[24],-0.097
same,glycan array binding signal (z-score),[25],-0.181
same,glycan array binding signal (z-score),[26],-0.12
same,glycan array binding signal (z-score),[27],-0.192
same,glycan array binding signal (z-score),[28],-0.129
same,glycan array binding signal (z-score),[29],-0.052
same,glycan array binding signal (z-score),[30],-0.154
SIGNR8 (Mus musculus) (protein) MAGEPEFHQSKNHEEEVTSGEQGFAEHDPEGLICSSKSLQGHLTQVPWLLLLLISLGLFLLMLATLVQVSRIRAYSQGQTQDQQGSSSLDKVAVPREQTHSGLEQIQQIQQQLTQFNASLAGLCRPCPWDWELFQGSCYLFSRTLGSWETSASSCEDLGAHLVIVNSVSEQRFMKYWNVRKNQRSWIGLSDHIHEGSWQWVDGSALKFSFWKEGEPNNDGDEDCVELFMDDWNDNKCTEQNFWVCEQPSAPCPHH,glycan array binding signal (z-score),[31],2.32
same,glycan array binding signal (z-score),[32],3.32
same,glycan array binding signal (z-score),[33],-0.386
same,glycan array binding signal (z-score),[34],-0.385
same,glycan array binding signal (z-score),[35],-0.369
same,glycan array binding signal (z-score),[36],2.62
same,glycan array binding signal (z-score),[37],3.18
same,glycan array binding signal (z-score),[38],4.59
same,glycan array binding signal (z-score),[39],4.35
same,glycan array binding signal (z-score),[40],-0.329
same,glycan array binding signal (z-score),[41],-0.386
same,glycan array binding signal (z-score),[42],-0.394
same,glycan array binding signal (z-score),[43],1.7
same,glycan array binding signal (z-score),[44],2.18
same,glycan array binding signal (z-score),[45],-0.329
same,glycan array binding signal (z-score),[46],-0.398
same,glycan array binding signal (z-score),[47],-0.373
same,glycan array binding signal (z-score),[48],-0.393
same,glycan array binding signal (z-score),[49],-0.4
same,glycan array binding signal (z-score),[50],-0.4
same,glycan array binding signal (z-score),[51],-0.394
